From PubChem BioAssay (NCATS) come the findings set out here.

Results filed as inconclusive are left out. Values without a mark were called inactive. Calls come from the whole dose curve; as a rule, active = well fitted curve in either direction with a large enough effect (not every such curve was filed as active); inconclusive = small, poorly fitted or top-dose-only effect, or another doubt; inactive = flat fitted curve, though single readings scatter.
% is set by controls: 0 for no effect and ±100 for the full control effect.

A short description of the experiment: AP1 Signaling Pathway (AID 357). As to conditions: ME-180 (cervical carcinoma) AP-1-bla reporter, EGF-induced, beta-lactamase ratio, 5 h; at 17.2 µM (top of the series) unless noted. The text has this:
NCGC Assay Overview: Activator protein-1 (AP-1), a transcription factor, plays an important role in tumor genesis by regulating genes involved in cell proliferation, differentiation, apoptosis, and angiogenesis. AP-1 activity is induced by a complex network of signaling pathways that involves extracellular signals, such as growth factors. The AP-1 protein complex formed from c-Fos and c-Jun binding to the AP-1 response element results in transcriptional activation of genes containing such elements within their promoter. Low molecular weight molecules have been discovered and developed to modulate various components of these signaling pathways, for example, MAP kinase inhibitors. However, many points of pathway modulation remain untested due to the lack of chemical probes making this signaling locus of general interest. Using a beta-lactamase reporter-gene under control of the AP-1 response element, a cell-based assay [CellSensor(TM) AP-1-bla ME-180 developed by Invitrogen Corp.] was used to measure EGF-induced signaling. Library compounds were measured for their ability to modulate positively or negatively the action of EC50 EGF on reporter gene activity. Compounds were screened in a titration series in 1536-well format. Positive and negative modulators were identified based on the AC50 values derived from the screening data.
NCGC Assay Protocol Summary: 2500 cells/5uL in Opti-MEM medium containing 0.5% dialyzed FBS, 0.1 mM NEAA, 1 mM sodium pyruvate and 10 mM HEPES was dispensed into 1536-well plates and cells were cultured at 37 degrees Celsius overnight. […] After centrifugation at 1000 rpm for 2 seconds the plates were incubated at 37 degrees Celsius for 5 hours. 1 uL of CCF4-dye mixture was added to each well. After incubated at room temperature for 2.5 hours the plates were measured on an EnVision plate reader at Excitation 405nm, Emission1=460nm and Emission 2=530nm. The %Activity was determined from the ratio of 460nm/530nm.
As for `CCCCNC(=O)c1c(N)n(/N=C/c2cccnc2)c2nc3ccccc3nc12`, the activity change, negative = inhibition is -12%. For `CCCOc1cccc(CN2CCCCC2c2cccnc2)c1` (stereo not given), the activity change, negative = inhibition is 0.284%. For `CC1CCc2cc(F)cc3c(O)c(C(=O)Nc4cnccn4)c(=O)n1c23` (stereo not given) the value was -8.92%.

In the case of `NC(=O)CSc1nc(N)c2c3c(sc2n1)CCCCC3`, the activity change, negative = inhibition was -2.28%. For `CC(C)(C)C1=Nn2c(nnc2-c2ccco2)SC1` the value was 2.22%; for `CCOC(=O)CSc1nc(-c2ccncc2)ccc1C#N`, -1.16%. For `C=CCN(C)CCCNC(=O)/C=N/O` the value was -0.81%. On to `O=C(COc1ccccc1)Nc1ccc(-c2nnc(-c3ccco3)o2)cc1`, for which the activity change, negative = inhibition is 6.06%. The figure for `CCOC(=O)CSC1=C(C#N)C(c2ccc(OC)cc2)C2=C(CC(C)(C)CC2=O)N1` (stereo not given) is -15.4%. The figure for `Cc1ccnc(N2CCN(c3cc(C)c(C#N)c4nc5ccccc5n34)CC2)c1` is 22.1%; for `CC1(C)CC(=O)C2=C(C1)N(Cc1ccco1)C(=O)C2(NC(=O)c1cccnc1)C(F)(F)F` (stereo not given) it is -3.2%; for `CCC(C(=O)Nc1nccs1)(C(F)(F)F)C(F)(F)F` it is 0.462%. The figure for `CN1C(=O)NC(NC(=O)c2ccco2)(C(F)(F)F)C1=O` (stereo not given) is 3.54%. For `Cc1ccc(C(=O)C2C(c3cccs3)NC(=O)NC2(O)C(F)(F)F)cc1` (stereo not given), the activity change, negative = inhibition is 1.39%. Consider `CC12CCC(C(=O)NCCCN3CCOCC3)(OC1=O)C2(C)C` (stereo not given), for which the activity change, negative = inhibition is 12%. For `COc1cc2nc(-c3ccccc3)nc(N3CCCC3)c2cc1OC` the value was 24.5%.

With `COc1ccc(C2C(C#N)=C(C)NC3=C2C(=O)c2ccccc23)cc1` (stereo not given), the activity change, negative = inhibition was -6.13%.

For `COc1ccc(-c2oc3ncn4nc(COc5ccccc5)nc4c3c2-c2ccc(OC)cc2)cc1`, the activity change, negative = inhibition was -11.5%. The figure for `CCCCn1c(C)cc2cc(O)ccc21` is -15.1%. For `Cc1cc(C(F)(F)F)nn1CC(=O)NCC1CCCO1` (stereo not given) the value was 3.74%; for `CCCc1cc(NCCCCO)n2c(nc3ccccc32)c1C#N`, -18.6%. Turning to `CC(C)Cn1nc(NC(=O)C(C)(C)C)c2cc3ccccc3nc21`, the activity change, negative = inhibition was -20.3%.

As to `CCOC(=O)c1c(C)n(C)c2ccc(OC)c(NC(=O)c3cccs3)c12`, the activity change, negative = inhibition was -7.29%. The figure for `CC(C)(C)NC(=O)/C=N/O` is 10.5%; for `CC(C)CNC(=O)c1c(N)n(/N=C/c2ccccn2)c2nc3ccccc3nc12` it is 14.9%. As for `CN(C)C(=O)COn1c(SCC(=O)N(C)C)nc2ccccc2c1=O`, the activity change, negative = inhibition is 6.36%. The figure for `Cc1cc(C)n(CC2CC(=O)N(c3ccc(Cl)c(Cl)c3)C2=O)n1` (stereo not given) is -14.3%; for `N#Cc1c(NC(=O)CCC(=O)O)sc2c1CCCC2` it is -1.32%; for `COc1ccc(-c2nn3c(COc4ccccc4)nnc3s2)cc1OC` it is -9.35%.

With `N#CCc1nc2c3c4c(sc3ncn2n1)CCCC4`, the activity change, negative = inhibition is -0.68%. For `COCCNc1oc(-c2ccc(F)cc2)nc1C#N` the value was -13.6%; for `C=CCOc1nc2c(c(=O)n(C)c(=O)n2C)n1Cc1ccc(Cl)cc1`, -1.14%; for `CCOc1ccc(C2C(C#N)=C(N)SC(N)=C2C#N)cc1OC`, 0.186%. Consider `CCC(=O)Nc1ccc(-c2nnc(-c3ccccc3)o2)cc1`, for which the activity change, negative = inhibition was 0.816%. Consider `CCN(CC)CCN1C(=O)C(=O)/C(=C(/O)c2c(C)[nH]c(C(=O)OC)c2C)C1c1ccccc1` (stereo not given), for which the activity change, negative = inhibition is 2.47%. For `CN1C2C=C3C(C#N)=C(N)C(C#N)(C#N)[C@@H](c4ccc(Cl)cc4)[C@@H]3C1CC2` (stereo not given in full), the activity change, negative = inhibition was -8.82%. The figure for `O=S(=O)(N[C@@H]1C[C@H]2CC[C@@H]1C2)c1cccs1` is -5.92%. The figure for `COC(=O)/C(=C1/Oc2cc(C)oc(=O)c2S1)C(F)(F)F` is 7.82%; for `Cc1nc2c(o1)CCc1ccccc1C2N1CCN(C)CC1` (stereo not given) it is 22.5%.

For `COC(=O)c1sccc1NC(=O)c1c(C)cc(=O)oc1C`, the activity change, negative = inhibition is 9.11%.
